Screening results as filed in PubChem BioAssay.
VP16 counter: VP16 counterscreen qHTS for inhibitors of ROR gamma transcriptional activity; Drosophila S2 Gal4-VP16 UAS-luciferase, luminescence, 20 h; Potency, µM (highest dose often 53.6 µM), hits mostly inhibitors; 3.5% of 310,000 active; AID 2546, 2010;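 note: Gal4-VP16 expression switched on by copper sulfate through the metallothionein promoter; nearly all actives have a fitted effect of over 50% in size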
TSHR antagonist: Antagonists of the Thyroid Stimulating Hormone Receptor: HTS campaign; 0.2% of 330,000 active; activity change, negative = inhibition, % at 11.5 µM; TSHR-expressing cells, TSH-stimulated cAMP HTRF, 2 h; active compounds read low; Thyrotropin receptor (Homo sapiens), P16473;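 active = activity change below a set negative limit, meaning inhibition stronger than a set level, cut at about -70% in these data; inconclusive = activity change between two set negative limits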
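Cell-based HTRF cAMP assay; TSHR cells + compound, TSH EC80 (4nM final), 2 h, 37 deg C. Lysis with anti-cAMP cryptate and cAMP-d2, 30 min RT, read 665/620 nm.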
Coupling enz: qHTS Assay for Inhibitors of Fructose-1,6-bisphosphate Aldolase from Giardia Lamblia: Coupling assay counterscreen. activity change, negative = inhibition, % at 58.2 µM, hits read low. 0.67% of 290,000 active. coupling enzyme system counterscreen, AmpLite Red fluorescence; in the data active = activity change below about -30%
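Compounds tested against the coupling enzymes alone at 57.5 uM final; readout was AmpLite Red fluorescence (525/598 nm) after 20 min at RT.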
RORgamma inh: qHTS for inhibitors of ROR gamma transcriptional activity. Potency, µM (series often up to 53.6 µM), actives largely listed as inhibitors. 5.4% of 310,000 active. Drosophila S2 Gal4-RORgamma UAS-luciferase reporter, 20 h. Nuclear receptor ROR-gamma (Mus musculus), P51450; note: nearly all actives have a fitted effect of over 60% in size
Target sequence (P51450 whole entry, looked up, the tested form may be a part): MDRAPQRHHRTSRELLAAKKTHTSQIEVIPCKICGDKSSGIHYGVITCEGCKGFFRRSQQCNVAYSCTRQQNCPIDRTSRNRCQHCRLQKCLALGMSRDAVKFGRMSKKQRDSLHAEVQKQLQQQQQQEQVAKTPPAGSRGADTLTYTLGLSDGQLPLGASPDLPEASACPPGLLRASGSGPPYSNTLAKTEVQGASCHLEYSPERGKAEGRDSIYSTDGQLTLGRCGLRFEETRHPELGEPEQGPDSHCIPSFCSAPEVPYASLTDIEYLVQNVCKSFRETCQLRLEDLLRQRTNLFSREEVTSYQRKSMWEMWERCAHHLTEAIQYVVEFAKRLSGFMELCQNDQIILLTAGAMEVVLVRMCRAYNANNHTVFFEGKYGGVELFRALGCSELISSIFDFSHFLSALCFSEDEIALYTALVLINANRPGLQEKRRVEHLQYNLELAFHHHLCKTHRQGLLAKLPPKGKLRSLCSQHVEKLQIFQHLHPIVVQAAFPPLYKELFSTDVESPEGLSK
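Stably transfected Drosophila Schneider cells are the test system, with ROR gamma fused to Gal4 and luciferase under UAS control; luminescence is read after 20 hr of 700 uM copper sulfate induction at ambient temperature.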
ELG1 repair inh: qHTS screen for small molecules that inhibit ELG1-dependent DNA repair in human embryonic kidney (HEK293T) cells expressing luciferase-tagged ELG1; HEK293T ELG1-luciferase reporter, luminescence, 16 h; DNA damage induced by 5-fluorouridine; Potency, µM (highest dose often 46.1 µM), usual class: inhibitors; 2.3% of 330,000 active; note: nearly all actives have a fitted effect of over 55% in size
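Overnight (16 hr) co-exposure of 2,000 cells/well to 5-fluorouridine and compound at 37 °C preceded detection. Luciferase was quantified via ONE-Glo luminescence; loss of signal denotes inhibition.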
Large screens that a line does not name were inactive. Hits are enriched below; roughly 8% of the tested compounds scored in any of these assays. Unless noted, calls come from the whole dose curve; as a rule, active = well fitted curve in the direction sought with a large enough effect; inconclusive = small, poorly fitted or top-dose-only effect, or another doubt; inactive = no such curve, though single readings can be large; an effect the other way counts as inactive or inconclusive.

CCOc1ccc(C(=O)Nc2nnc(C3=COCCO3)o2)cc1	VP16 counter 1µM, RORgamma inh 2.51µM (no result: Coupling enz)
CN=c1scc(C)n1/N=C/c1ccc(O)cc1	VP16 counter 2.5µM, RORgamma inh inconclusive, ELG1 repair inh inconclusive
COc1ccccc1OC[C@H](O)COC(N)=O	none (no result: TSHR antagonist, ELG1 repair inh)
COc1ccc(C2(C(=O)NCCCN3CCOCC3)CCOCC2)cc1	RORgamma inh 3.5µM
Nc1c(N2CCCC2)cc(Cl)c2nonc12	VP16 counter inconclusive, Coupling enz -34, RORgamma inh inconclusive, ELG1 repair inh inconclusive
COc1ccc(-c2cc3ncc(C)n3c(Nc3ncccc3C(N)=O)n2)cc1OC	none (no result: VP16 counter, Coupling enz, RORgamma inh, ELG1 repair inh)
COc1ccccc1N1CCN(C(=O)CSc2ncnc3scc(-c4ccccc4)c23)CC1	ELG1 repair inh inconclusive
S=c1[nH]ccn1Cc1ccccc1	VP16 counter inconclusive, RORgamma inh 11.2µM
Cc1cc(NC(=O)/C=C/c2ccc(F)cc2)n(-c2nc3ccccc3[nH]2)n1	VP16 counter 1µM, RORgamma inh 1.26µM
Cc1ccc(-n2c(-c3cc(-c4ccco4)[nH]n3)n[nH]c2=S)c(Br)c1	RORgamma inh 8.9µM
CCOCCCNC(=S)N(Cc1ccccc1)Cc1nc2ccccc2c(=O)[nH]1	VP16 counter inconclusive, RORgamma inh 11µM, ELG1 repair inh inconclusive
COC(=O)CC1(C(=O)OC)Oc2ccc(Br)cc2C(=O)N1c1cc(Cl)c(Cl)cc1Cl (stereo not given)	RORgamma inh inconclusive, ELG1 repair inh 16µM
CC(C)CC(=O)Nc1nnc(S(=O)(=O)N2c3ccccc3CC2C)s1 (stereo not given)	none
Cc1ccc(N(CC(=O)Nc2ccccc2C(=O)NCc2ccco2)S(=O)(=O)c2ccccc2)cc1C	ELG1 repair inh inconclusive
CCCCn1c(N)c(N(CCOC)C(=O)C(C)N2C(=O)c3ccccc3C2=O)c(=O)[nH]c1=O (stereo not given)	none (no result: VP16 counter, Coupling enz, RORgamma inh)
CCOc1cc2c(C#N)c(N3CCNCC3)nc(N)c2c(N)n1	none
CC(C)(C)c1ccc(CN(Cc2ccco2)Cc2nnnn2C2CCCC2)cc1	VP16 counter 2.8µM
O=[N+]([O-])c1ccc2[nH]c(O)c(N=NC(=S)NCC3CCCO3)c2c1 (stereo not given)	VP16 counter inconclusive, RORgamma inh 3.98µM
COc1ccccc1-c1nc2ccc(Cl)cc2c(=O)n1O	none
CCNC(=S)N=Nc1c(O)[nH]c2ccc([N+](=O)[O-])cc12	VP16 counter 11.2µM, RORgamma inh 2µM, ELG1 repair inh inconclusive
COc1cccc(/C=C/C(=O)Nc2ccc3c(c2)OCCO3)c1OC	VP16 counter inconclusive, RORgamma inh 1.12µM, ELG1 repair inh inconclusive
Cc1ccc(CNC(=O)Nc2ccc(Cl)cc2)cc1	ELG1 repair inh inconclusive (no result: Coupling enz)
COc1ccc(CNC(=O)CN2CCN(S(=O)(=O)c3c(C)c(C)cc(C)c3C)CC2)cc1OC	ELG1 repair inh 7.3µM (no result: VP16 counter, Coupling enz, RORgamma inh)
CCc1nc2ccc(C(=O)N3CCN(c4ccc([N+](=O)[O-])cc4)CC3)cc2nc1CC	ELG1 repair inh inconclusive (no result: Coupling enz)
O=C(COc1ccccc1)NCC(=O)N1CCCCCC1	ELG1 repair inh inconclusive (no result: VP16 counter, Coupling enz, RORgamma inh)
COc1ccc(C2=N[C@H](c3ccccc3)CO2)cc1	RORgamma inh 15.8µM (no result: TSHR antagonist, ELG1 repair inh)
CCN(CC)S(=O)(=O)c1cc(OC)ccc1N=Nc1ccc(O)c2ncccc12	VP16 counter 1.3µM, RORgamma inh 1.3µM, ELG1 repair inh inconclusive
Cc1cc(C)cc(NC(=O)C2CCCC2)c1	none
Cc1onc(-c2ccccc2Cl)c1C(=O)NC(=S)Nc1ccccc1F	VP16 counter inconclusive, RORgamma inh 5µM, ELG1 repair inh inconclusive
